Assay results from PubChem BioAssay AID492950 (Southern Research Specialized Biocontainment Screening …, 2010).
Measured potencies and affinities stand elsewhere. Unmarked numbers belong to inactive results. Active and inactive are the calls of the source. The rule behind the calls is not given here.

assay: viability loss in mammalian cells – cytotoxicity control, dose response (AID 492950); conditions: mammalian cell viability, cytotoxicity counter-screen; series mostly up to 40 µM; viability: at the top concentration

In order of rising “viability” value:
1. Fc1ccc(Nc2nc(Oc3ccccc3F)nc(N3CCCC3)n2)cc1  72.5%
2. Cc1cc(-c2[nH]nc3c2C(c2ccsc2)C(C#N)=C(N)O3)c(C)s1 (centres undefined)  78.3%
3. Cc1ccc(C(=O)Oc2ccc([N+](=O)[O-])cc2)cc1S(=O)(=O)N1CCCCCC1  81.1%
4. COc1ccc(N(C(=O)COc2cccc(C)c2)S(=O)(=O)c2ccc(C)cc2)cc1  83.8%
5. Cc1ccc(C2C(C#N)=C(N)Oc3n[nH]c(-c4cccs4)c32)cc1 (centres undefined)  85.6%
6. CCC(C)[C@@H](NC(=O)OC(C)(C)C)c1nnc(S(=O)(=O)Cc2cccc(C)c2)o1 (some centres undefined)  85.8%
7. Cc1ccc(-c2cc(=O)[nH][nH]2)c(C)c1  87.3%
8. CC(/C=N/NC(=O)Cc1cc(=O)[nH][nH]1)=C\c1ccccc1  88.2%
9. COc1cccc(-c2[nH]nc3c2C(c2ccsc2)C(C#N)=C(N)O3)c1 (centres undefined)  89%
10. O=C(CSc1nnc(-c2ccccc2Cl)o1)Oc1ccc(Br)cc1  89.2%
11. CSCCC1C(C#N)=C(N)Oc2n[nH]c(-c3cccs3)c21 (centres undefined)  89.6%
12. COc1ccc(/C=C2/C(=O)N(c3ccccc3)N=C2C)c(OC)c1  90.2%
13. O=c1cc(-c2ccc(Br)cc2)[nH][nH]1  91.1%
14. Cc1nn(C)c(C)c1C1C(C#N)=C(N)Oc2n[nH]c(C)c21 (centres undefined)  91.1%
15. O=C(Cc1cc(=O)[nH][nH]1)N/N=C/c1c(Cl)cccc1Cl  91.8%
16. Cc1ccc(-n2nnc3c(SCC(=O)NCC4CCCO4)ncnc32)cc1 (centres undefined)  92.2%
17. O=C(Cc1cc(=O)[nH][nH]1)N/N=C/c1ccccc1[N+](=O)[O-]  92.8%
18. Cc1ccccc1-c1nc(CN(C)C(C)c2ccon2)c(C)o1 (centres undefined)  93.4%
19. CC1=NNC(=O)C1Cc1c(Cl)cccc1Cl (centres undefined)  93.8%
20. COc1ccc(-c2[nH]nc3c2C(c2ccoc2)C(C#N)=C(N)O3)cc1 (centres undefined)  94.6%
21. O=C1CC(CSc2ccc(Cl)cc2)=NN1  96.4%
22. CC(=O)Nc1cc(OC(=O)c2ccco2)cc(OC(=O)c2ccco2)c1  96.9%
23. O=C(CSCc1cc(=O)[nH][nH]1)Nc1ccc(F)cc1  97.7%
24. O=C(Cc1ccccc1)c1c[nH]c(C(=O)C(Cl)(Cl)Cl)c1  98.5%
25. CC(=O)N(C1CC(C)C(C#N)(C#N)C1(C#N)C#N)N(C)C (centres undefined)  99.8%
26. N#CC1=C(N)Oc2n[nH]c(-c3cccs3)c2C1c1ccsc1 (centres undefined)  100%
27. O=C(Cc1cc(=O)[nH][nH]1)N/N=C/c1c(F)cccc1Cl  102%
28. Cc1ccc(SCc2[nH]nc3c2C2(CCSCC2)C(C#N)=C(N)O3)cc1  102%

With O=C(Cc1cc(=O)[nH][nH]1)N/N=C/c1cccc(Cl)c1Cl the outcome was “inactive”.
